A selection: hits, their analogues and other compounds. The true share with any hit is near 8.1%.
PD-1 reversal – reversal of PD-1 mediated T-cell inhibition | primary human CD4 T cells, PD-L1 beads, CellTiter-Glo 96 h | AID 2316 | 29,000 tested, under 10 active | activation, % (no concentration beside the values); call rule not given here
Hedgehog inh – blocks Sonic Hedgehog signaling | Shh-LIGHT2 Gli-luciferase reporter, 30 h | inhibition, % (test concentration not listed) | 22,000 compounds, 2.1% hits;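 active = mean inhibition across valid replicates above about 65%, limit read from the data; inconclusive = mean under the limit, yet half or more replicates past it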;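 also: pathway switched on by Shh-conditioned medium diluted 1 in 25 in low serum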
MITF inh – MITF inhibition | TRPM1 promoter luciferase, luminescence, 24 h | inhibition, % (test concentration not listed) | 37,000 compounds, 0.28% hits | AID 2240; in the data active = inhibition above about 85%; inconclusive = no clear call, values can overlap the other calls; inactive = below about 68%;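 also: human melanocyte line stably carrying TRPM1 promoter luciferase reporter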
NOMO-1 viab – STK33 inhibitor candidate reducing NOMO-1 cell viability | NOMO-1 AML viability, CellTiter-Glo luminescence, 72 h | inhibition, % (concentration not given with the values) | 37,000 compounds, 7.5% hits; in the data active = inhibition above about 80%; inconclusive = no clear call, values can overlap the other calls
Hits are given with their value; - = inactive; ? = inconclusive; . = no result shown; ! = repeats disagree.

SMILES	PD-1 reversal	Hedgehog inh	MITF inh	NOMO-1 viab
C/C1=C/C(=O)O[C@@H]2C[C@@H](CC[C@H](C)/C=C\CC1)O[C@@](O)([C@@H]1CSC(=O)N1)C2	.	102	-	114
O=c1c2ccccc2[nH]c(=S)n1-c1ccc(Cl)c(Cl)c1	-	-	-	-
CC1(C)C(C(=O)Nc2ccccc2C(F)(F)F)C1(C)C	-	-	-	-
CC1(C)C2CC(=O)[C@]3(C)C(CC[C@@]4(C)[C@H](c5ccoc5)OC(=O)[C@H]5O[C@]543)[C@@]2(C)C(=O)C[C@H]1O (stereo partly drawn)	.	-	-	-
C[C@@H]1O[C@@H](O[C@H]2C[C@@H](O)[C@]3(CO)[C@H]4[C@H](O)C[C@]5(C)[C@@H](C6=CC(=O)OC6)CC[C@]5(O)[C@@H]4CC[C@]3(O)C2)[C@H](O)[C@H](O)[C@H]1O	.	-	-	119.3
CCNC(=O)[C@H]1O[C@@H](n2cnc3c(N)ncnc32)C(O)[C@H]1O (stereo partly drawn)	-	-	-	-
COc1ccc2c(c1)/C(=C/c1cnc[nH]1)C(=O)N2	-	-	-	98.2
N#CC(C#N)=NNc1ccc(OC(F)(F)F)cc1	-	82	-	141
COC(=O)[C@@]1(O)C[C@@H]2O[C@@]1(C)n1c3ccccc3c3c4c(c5c6ccccc6n2c5c31)C(=O)NC4	-	-	-	123.6
CC(C)(C)c1cc(C=C(C#N)C#N)cc(C(C)(C)C)c1O	-	104.3	87.8	97.4
CC[C@@]12CCCN3CC[C@]4(c5cccc(OC)c5N(C(C)=O)[C@@H]4CC1)[C@H]32	-	-	-	-
O=C(O)CP(=S)(c1ccccc1)c1ccccc1	-	-	-	-
CCOC(=O)c1c(C)n(C2CCCCC2)c2ccc(O)cc12	-	-	-	-
COc1ccc2c3c1O[C@H]1[C@@H](O)CC=C4[C@@H](C2)N(C)CC[C@]431	.	-	-	-
Fc1ccc(C(OCCN2CCN(CCCc3ccccc3)CC2)c2ccc(F)cc2)cc1	.	67.0!	-	102.6
COc1ccc2c(c1OC)C(=O)O[C@@H]2[C@@H]1c2cc3c(cc2CCN1C)OCO3	.	-	-	-
COC(=O)[C@H]1O[C@@H]2C[C@H]3OC(n4cnc5c(N)ncnc54)[C@H](OC)[C@H]3O[C@@]2(O)[C@@H](O)[C@@H]1O (stereo partly drawn)	-	-	-	-
C=C1C(=O)O[C@@H]2[C@H]3C(=C)[C@@H](O)C[C@H]3C(=C)C[C@@H](O)[C@@H]12	-	-	-	113.2
CN1CCc2cc(O)cc3c2[C@H]1Cc1ccc(O)c(O)c1-3	.	-	-	104.9
C[C@]12CC[C@H]3[C@@H](CC[C@]4(O)C[C@@H](O)CC[C@]34C=O)[C@@]1(O)CC[C@@H]2C1=CC(=O)OC1	.	-	-	115.0
COC1CC(OC2C(C)OC(OC3C(C)OC(OC4C(C)OC(O[C@H]5CC[C@@]6(C)C(=CC[C@]7(O)C6CC(OC(=O)c6ccccc6)[C@@]6(C)[C@]7(O)CC[C@@]6(O)C(C)=O)C5)CC4OC)CC3OC)CC2OC)OC(C)C1O (stereo partly drawn)	-	-	-	120
CC(C)c1cc2c(cc1O)[C@@]1(C)C[C@@H](O)CC(C)(CO)C1CC2 (stereo partly drawn)	-	-	-	-
Fc1ccc(C(OCCN2CCN(C/C=C/c3ccccc3)CC2)c2ccc(F)cc2)cc1	.	83.9	99.6	119.5
COc1ccc([C@H]2Oc3c(I)c(OC)cc(OC)c3C[C@@H]2O)cc1OC	.	-	-	-
C[C@H](N)C(=O)N[C@@H](C)C(=O)N[C@@H](Cc1ccccc1)C(=O)CCl	.	-	-	114
SMILES	PD-1 reversal	Hedgehog inh	MITF inh	NOMO-1 viab
C[C@@H]1O[C@@H](OC2CCC3(C)C4CCC5(C)C(C6=CC(=O)OC6)CCC5(O)C4CC[C@H]3C2)[C@H](O)[C@H](O)[C@H]1O (stereo partly drawn)	-	-	-	108.9
CCN1C[C@]2(C)CC[C@H](O)[C@@]34C2[C@H](OC)C([C@@H]13)[C@@]1(O)C[C@H](OC)[C@H]2C[C@@H]4[C@@H]1[C@H]2O	-	-	-	107.4
N#CC(C#N)=Cc1ccc(O)c(O)c1	-	?	-	-
CO[C@H](C)C(O)(C(=O)OCC1=CCN2CC[C@H](O)[C@@H]12)C(C)C (stereo partly drawn)	.	-	-	-
CCC(C)[C@H]1O[C@]2(C=C[C@@H]1C)C[C@@H]1C[C@@H](C/C=C(\C)[C@@H](OC3C[C@H](OC)C(O[C@H]4C[C@H](OC)[C@@H](O)[C@H](C)O4)[C@H](C)O3)[C@@H](C)/C=C/C=C3\CO[C@@H]4[C@H](O)C(C)=C[C@@H](C(=O)O1)[C@]34O)O2 (stereo partly drawn)	.	-	100.0	103.6
COC(=O)[C@@]12C(=O)C(C)C(=O)[C@]1(C)C(C)=C[C@H]1[C@]3(C)CC[C@H](OC(C)=O)C(C)(C)[C@H]3CC[C@@]12C (stereo partly drawn)	-	-	-	-
COc1ccc2c(c1O)-c1c3c(cc4c1C(C2)N(C)CC4)OCO3 (stereo not drawn)	.	-	.	.
C=C1[C@@H](C)[C@H]2[C@H](Cc3ccccc3)NC(=O)[C@]23[C@H](OC(C)=O)C=C[C@](C)(O)C(=O)[C@@H](C)C/C=C/[C@H]3[C@@H]1O	.	72.9	-	113.8
CO[C@H]1[C@H](O)[C@H](O[C@H]2CC[C@]3(C)C4CC[C@]5(C)[C@H](C6=CC(=O)OC6)CC[C@]5(O)C4CC[C@@H]3C2)O[C@@H](C)[C@@H]1O (stereo partly drawn)	-	-	-	122.6
CC1=CC(=O)c2c(O)cccc2C1=O	.	97	97	105
COc1cc2c(cc1OC)-c1c(oc3c4c(ccc3c1=O)OC(C(C)C)C4)CO2 (stereo not drawn)	.	-	-	-
c1ccc(CCCN2CCN(CCOC(c3ccccc3)c3ccccc3)CC2)cc1	.	86.4	-	104.4
COc1ccc(C[C@H]2NC[C@H](O)[C@H]2OC(C)=O)cc1	.	107	104	120
COc1cc(C)c(Oc2cc(C)cc(O)c2)c(O)c1	-	-	-	-
O=C1NC(=O)C(=C/C=C/c2ccccc2)C(=O)N1	-	?	87.2	112.6
C[C@]12C=CC(=O)C=C1CCC1C2CC[C@]2(C)C(=O)CCC12 (stereo partly drawn)	.	-	-	-
CCc1nc2ccccc2c(=O)n1-c1ccc(OC)cc1	-	-	-	-
C=CCN1C(=O)/C(=C/c2cc(C)n(-c3ccccn3)c2C)C(=O)NC1=S	-	-	-	111.0

Assay outcomes: PubChem BioAssay, Broad Institute
